This note sets out measurements from PubChem BioAssay AID1578 (Sanford-Burnham Center for Chemical Genomics, 2009).

The structures appear in SMILES notation. Among all 290,000 compounds or so, about 3,000 (1%) were called active. This excerpt belongs to a sample that is enriched for actives. Unmarked numbers belong to inactive results. Rule as the data show it: active = inhibition mostly above about 36% (no sharp cut-off); inactive = mostly below about 34%.

This test can be described thus: NOD1 signaling inhibitors, primary screen, cell-based, luminescence, uHTS (AID 1578).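 Also: HEK-293T reporter cells stimulated with the NOD1 agonist gamma-tri-DAP.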 The conditions noted are these: NOD1-driven NF-kB luciferase reporter cells, at 4 µM, active compounds read high.
The inhibition is the change of the read-out against control, counted positive when it falls. Consider `C/C(=N\NC(=O)C1CC1)c1cccs1`, for which the inhibition was -17.5%.

As for `O=C(CSc1nnnn1-c1ccccc1)Nc1ncc(Cc2cccc(Cl)c2Cl)s1`, the inhibition is -16.9%.

In the case of `O=C(NCc1cccc(C(F)(F)F)c1)C1CC(c2cccc(F)c2)=NO1` (stereo not drawn), the inhibition was -5%.

Turning to `Cc1cc(C2=NNC(=NC3CC3)SC2)c(C)n1Cc1ccco1`, the inhibition was 90.4% (active).

`COc1ccc(S(=O)(=O)N(C)c2ccc(C(=O)Nc3c(C)n(C)n(-c4ccccc4)c3=O)cc2)cc1`: the inhibition is -31.9%.

Take `Fc1ccccc1NC(=S)NNc1ncc(C(F)(F)F)cc1Cl`: the inhibition was 12.4%.

Turning to `O=S(=O)(NC1CCCC1)c1cccc(-c2nnc(-c3ccccc3)o2)c1`, the inhibition was -5.3%.

Turning to `Cc1ccccc1C(=O)NC(=S)N(CCO)Cc1ccccc1`, the inhibition is -10.6%.

For `O=C(Nc1nnc(C2CC2)s1)c1ccc(Cl)c(S(=O)(=O)N2CCc3ccccc3C2)c1`, the inhibition is 59%.

On to `O=C(CNCc1ccc(F)cc1)Nc1ccc(S(=O)(=O)N2CCOCC2)cc1`, for which the inhibition was -26.8%.

As for `Cc1ccc(-n2nc3c(=O)n(CC(=O)NCc4ccccn4)nc(C)c3c2C)cc1`, the inhibition was -3.4%.

For the compound `CO/N=C/c1ccc(N2CCCC2)c([N+](=O)[O-])c1`, the inhibition is -21.4%.

Take `CCOC(=O)c1cnc(Nc2nc3ccccc3o2)nc1CSC(=S)N(CC)CC`: the inhibition was -23%.

As to `Cc1[nH]c2ccccc2c1C(=O)C(=O)N(C)C1CCCCC1`, the inhibition was -23.5%.

In the case of `CCOC(=O)c1c(NC(=O)N/N=C/c2ccc(O)c(OC)c2)sc(C(C)=O)c1C`, the inhibition was 53.1% (active).

As for `CN(c1cc(=O)n2ccccc2n1)C1CCCCC1`, the inhibition was -27.9%.

As for `O=C(CCc1nnc(CCCCc2ccccc2)o1)NCCn1cccn1`, the inhibition is -24.1%.

As to `Cc1ccc(OCC(=O)Nc2cccc(S(=O)(=O)NC3=NCCCCC3)c2)cc1C`, the inhibition was -93%.

For the compound `O=Cc1cn(CCC(=O)O)nc1-c1cccc(Br)c1`, the inhibition was -28.9%.

In the case of `Cc1cc[n+](CC(=O)c2cccc([N+](=O)[O-])c2)c2ccccc12`, the inhibition is -5.3%.

Regarding `C=CCN=C1NN=C(c2cc(C)n(CCOC)c2C)CS1`, the inhibition is 88.5% (active).

Turning to `O=C(NNc1nc2c(F)cc(F)cc2s1)c1ccccc1`, the inhibition is -5.8%.

In the case of `CCCCNS(=O)(=O)c1ccc2nc(SCC(=O)Nc3ccccc3)[nH]c2c1`, the inhibition was -15.3%.

On to `O=C(Nc1ccc(-c2nc3ccccc3o2)cc1)c1cccnc1`, for which the inhibition is -1.6%.

As for `COc1cc(/C=C2/C(=O)NN(c3ccccc3)C2=O)cc(Br)c1O`, the inhibition is 15.4%.

`CCc1cccc2c(C(=O)COC(=O)c3ccc(O)cc3)c[nH]c12`: the inhibition is -17.9%.

As to `Cc1cc(C(=O)COC(=O)c2ccc(O)cc2)c(C)n1Cc1ccco1`, the inhibition is -37.3%.

Consider `CCc1cc2c3c(c1)C1(C(=O)N3C(C)(C)C=C2C)C(C#N)=C(N)Oc2[nH]c(=O)[nH]c(=O)c21` (stereo not drawn), for which the inhibition is 54.6% (active).

Take `COc1ccccc1-c1nc(-c2ccccn2)no1`: the inhibition was 27.3%.

With `O=C(NCc1ccc(F)cc1)N1CCN(S(=O)(=O)c2ccccc2F)CC1`, the inhibition is -20.3%.

Regarding `CCOC(=O)c1c(C2CC2)csc1NC(=O)COC(=O)c1cc(OC)c(OC)cc1[N+](=O)[O-]`, the inhibition was -39.9%.

`COc1cc(CN2CCNC(=O)C2CC(=O)N(C)CCCN2CCOCC2)cc(OC)c1` (stereo not drawn): the inhibition is -24.5%.

As to `CCN(CC)C(=S)Sc1c(-c2ccccc2)c2cc(Cl)ccc2[nH]c1=O`, the inhibition was 78.1% (active).

For the compound `O=C1CSC(c2cn(-c3ccccc3)nc2-c2cc3ccccc3oc2=O)N1Cc1ccco1` (stereo not drawn), the inhibition was 3.1%.

For `COc1cc(C(C(=O)NC2CCCCC2)N(Cc2ccco2)C(=O)c2cnccn2)cc(OC)c1OC` (stereo not drawn), the inhibition is -34.1%.

On to `CNC(=O)NC(=O)COC(=O)CCCOc1ccc(OC)cc1`, for which the inhibition was 4.1%.

`CC1=CN2C(=N)/C(=C/c3ccc(Sc4ccc(Cl)cc4)o3)C(=O)N=C2S1`: the inhibition is 76.7% (active).

For the compound `COc1cccc(Nc2nc(N)nc(CCl)n2)c1`, the inhibition is -7.5%.

For the compound `CN1C(=O)S/C(=C/c2cccnc2)C1=O`, the inhibition is -3.3%.

Turning to `Cc1cccc(C(=O)Oc2ccccc2C(=O)N2CCOCC2)c1`, the inhibition was -8.5%.

On to `COc1ccc(-n2c(C)c3c(OC)cccc(=O)c3c2C)cc1`, for which the inhibition is 16.3%.

In the case of `Cc1csc2c(N3CCN(C(=O)Nc4ccc(OC(F)(F)F)cc4)CC3)ncnc12`, the inhibition is 22.6%.

As to `Cc1ccc(S(=O)(=O)N2CCCCC2)cc1NC(=O)CSc1ncnc2ccccc12`, the inhibition is 58.7%.

Regarding `O=S(=O)(NCc1ccco1)c1ccc(Cl)nc1`, the inhibition is -15.7%.

In the case of `Cn1c(/C=C/c2ccccc2)nc2ccccc21`, the inhibition was 48.9% (active).

As for `Cc1ccc(C(=O)Nc2cccc(C(F)(F)F)c2)cc1Nc1cnccn1`, the inhibition is -3.7%.

With `Cc1c(C(=O)O)oc2ccc(S(=O)(=O)N3CC(C)CC(C)C3)cc12` (stereo not drawn), the inhibition is -13%.

For `N#CCn1cnc2sc(-c3ccccc3)cc2c1=O`, the inhibition is -27.8%.

As to `CCOC(=O)C1CCN(CC(O)COCc2cccs2)CC1` (stereo not drawn), the inhibition is -28.2%.

Regarding `COc1ccc(OCc2ccc(C(=O)O)cc2)cc1`, the inhibition is -70.3%.

In the case of `O=C(Nc1nc(-c2ccc(-c3ccccc3)cc2)cs1)c1cc([N+](=O)[O-])ccc1N1CCOCC1`, the inhibition was -31.8%.

On to `Cc1ccc2nc(-c3cc(-c4ccccc4)no3)cn2c1`, for which the inhibition was -4.9%.

As to `Nc1nc2c(s1)CCc1ccccc1-2`, the inhibition was -11.8%.

As to `Cc1ccc(S(=O)(=O)NC(C)(C)CSc2nnc(N)s2)cc1`, the inhibition was -25.5%.

With `CC(Oc1ccc([N+](=O)[O-])cc1)C(=O)NCCCN1CCOCC1` (stereo not drawn), the inhibition was -6.2%.

On to `COc1ccc(C(=O)/C=C/C(=O)N(Cc2ccc(F)cc2)C(C(=O)NC2CCCCC2)c2ccncc2)c(O)c1` (stereo not drawn), for which the inhibition is -6.1%.

As to `CCOc1ccc(OCc2cccc(C(=O)O)c2)cc1`, the inhibition is 97.5% (active).

Take `O=c1cc(NS(=O)(=O)c2ccccc2)nc(SCc2ccccc2Cl)[nH]1`: the inhibition was -0.5%.

Regarding `COc1ccc(NS(=O)(=O)c2ccc(Br)cc2)cn1`, the inhibition was -35.5%.

On to `COc1ccc(OC)c(NC(=O)COC(=O)/C=C/c2c(C)nn(C3CCS(=O)(=O)C3)c2Cl)c1` (stereo not drawn), for which the inhibition is -5%.

On to `COc1ccc(CN(C)C(=O)c2ccc(COc3ccccc3)cc2)c(OC)c1`, for which the inhibition was -11.1%.

For the compound `Cc1ccc(CN2CCN(Cc3cccn3-c3ccc(Cl)cn3)CC2CCO)o1` (stereo not drawn), the inhibition is -17.4%.

For the compound `CC1=NNC(=O)/C1=C\c1cn(-c2ccccc2)nc1-c1ccccc1`, the inhibition was 64.7% (active).

As to `CCCCOc1cccc(C(=O)NC(=S)Nc2cccc(NC(=O)c3ccccc3Cl)c2)c1`, the inhibition was -15.9%.

For `Cc1csc(SCCn2c(N3CCOCC3)nc3c2c(=O)[nH]c(=O)n3C)n1`, the inhibition was -13.7%.

`COc1cc(/C=C/C(=O)Nc2nc3ccc(S(=O)(=O)N(C)C)cc3s2)cc(OC)c1OC`: the inhibition was 28.3%.

Regarding `NC(=O)c1cc2ccccc2o/c1=N\NC(=O)c1ccc(F)cc1`, the inhibition is -3.2%.

Regarding `CC1=NNC(=O)C1C(c1ccc(Cl)cc1)C(C#N)C#N` (stereo not drawn), the inhibition was -7.3%.

Take `O=C(/C=C/c1ccccc1)Nc1cc(C(=O)O)cc(C(=O)O)c1`: the inhibition is -46.3%.

Consider `C=CCCC(=O)NC1CC(C)(C)Cc2c1cnn2-c1ccc(OC)cc1` (stereo not drawn), for which the inhibition was -7%.

For the compound `Cc1nc2cc(NS(=O)(=O)c3c(C)c(C)cc(C)c3C)ccc2s1`, the inhibition was 22.1%.

As to `NC(=O)c1nnn(-c2ccccc2)c1N`, the inhibition is -28.7%.

Consider `Fc1ccc(-c2cnn3c(-c4ccncc4)ccnc23)cc1`, for which the inhibition is -51.9%.

As for `O=C1c2ccccc2C(=O)C12OC2c1cccc2ccccc12` (stereo not drawn), the inhibition is -22.4%.

For the compound `CCOC(=O)c1cnn(-c2ccccc2)c1-n1cccc1C(=O)C(=O)N(CC)CC`, the inhibition is 42.8% (active).

Regarding `Cc1ccc(NC(=O)c2cc(-n3cnnc3)ccc2Cl)cc1`, the inhibition is -21.5%.

For the compound `COc1ccc(CCNC(=O)c2cc3sccc3n2C)cc1OC`, the inhibition was 5.4%.

Consider `O=C(NCc1ccccn1)c1nc(Cn2cc([N+](=O)[O-])cn2)no1`, for which the inhibition is -23.2%.

In the case of `CCOC(=O)COn1c(=O)c(-c2ccccc2)[n+]([O-])c2ccccc21`, the inhibition is 0.2%.

In the case of `COC(=O)C(CC(=O)O)NCc1ccco1` (stereo not drawn), the inhibition is -10.9%.

Consider `Cc1cccc(N2CCN(C(=O)c3ccc4nc(-c5ccco5)c(-c5ccco5)nc4c3)CC2C)c1` (stereo not drawn), for which the inhibition was 60.5% (active).

As for `Cc1nn(C)c(Oc2ccccc2)c1CCNS(=O)(=O)c1ccccc1`, the inhibition is 14.8%.

As for `CNC(=O)COC(=O)c1ccc(OCC(=O)Nc2ccccc2OC)c(OC)c1`, the inhibition is -18.6%.

For the compound `N#Cc1ccccc1NC(=O)CSc1nnc(-c2ccncc2)o1`, the inhibition was 4.5%.

For the compound `O=C(CN1CCCc2ccccc21)NC(=O)NCc1ccccc1`, the inhibition was -4.3%.

With `Cc1c(C(C)C)c(=O)n(-c2ccc(S(=O)(=O)NCc3ccccc3)cc2)n1C`, the inhibition was 44.6% (active).

As for `c1cn(CCCNc2ncnc3sc4c(c23)CCC4)cn1`, the inhibition was 29.2%.

With `O=[N+]([O-])c1ccc(C2Nc3cccc4cccc(c34)N2)cc1`, the inhibition was 25.1%.

As for `COc1ccc2cc(CO)c(Cl)nc2c1`, the inhibition was -28.1%.

On to `CCCCn1c(SCC(=O)N2CCC(C)CC2)nc2ccsc2c1=O`, for which the inhibition is -16.2%.

Take `COc1ccc(/C=C2\CC/C(=C\c3ccc(OC)cc3OC)C2=O)c(OC)c1`: the inhibition was -1.2%.

On to `CC1CCN(C(=O)c2ccccc2NC(=O)c2cccc(S(=O)(=O)N(C)C)c2)CC1`, for which the inhibition was -46.2%.

Take `O=C(Nc1ccccc1)c1cc2ccccc2c(=O)s1`: the inhibition was 63.7% (active).

Consider `COc1ccc(C)cc1-n1nc2ccccc2n1`, for which the inhibition was -40%.

As to `N#CCc1c(C#N)c(N)nc(N2CCCC(O)C2)c1C#N` (stereo not drawn), the inhibition was -18.2%.

As to `O=C(CCCN1C(=O)/C(=C/c2ccccc2Cl)SC1=S)N1CCCC1`, the inhibition is 18.8%.

`CN(C)S(=O)(=O)c1cccc(C(=O)Nc2ccccc2)c1`: the inhibition is -30.7%.

On to `CC(=O)N(CCc1ccccc1C)Cc1cc2ccc(C)cc2[nH]c1=O`, for which the inhibition was -1%.
